Values without a mark were called inactive. The rule behind the calls is not given here.
Test: circadian clock period modulators, cell-based, LOPAC library, luminescence reporter (AID 2774);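 note: values are relative to mean of DMSO wells on each plate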
Conditions: circadian reporter cells, at 7 µM, actives lie on both sides

Row | SMILES | period change [h]
1 | Brc1c(NC2=NCCN2)ccc2nccnc12 | -0.1
2 | NCCS(=O)(=O)O | -0.23
3 | NC/C=C/C(=O)O | -0.005
4 | CC(C)NNC(=O)c1ccncc1 | 0.33
5 | O=c1c(-c2ccc(O)cc2)coc2cc(O)cc(O)c12 | 0
6 | Cc1cn([C@H]2C=C[C@@H](CO)O2)c(=O)[nH]c1=O | -0.14
7 | COc1ccccc1OCC(O)CN1CCN(CC(=O)Nc2c(C)cccc2C)CC1 (centres undefined) | 0
8 | C[C@@](Cc1ccc(O)c(O)c1)(NN)C(=O)O | 0.03
9 | CNC[C@H](O)c1ccc(O)c(O)c1 | 0.025
10 | Nc1nnc(-c2cccc(Cl)c2Cl)c(N)n1 | -0.15
11 | NC1CCN(c2cccc(Cl)n2)CC1 | -0.02
12 | CN(C)CC[C@@H](c1ccc(Cl)cc1)c1ccccn1 | -0.255
13 | C[C@](N)(Cc1ccc(O)cc1)C(=O)O | -0.34
14 | COc1cc2c(cc1OC)-c1cc(=Nc3c(C)cc(C)cc3C)n(C)c(=O)n1CC2 | 0.41
15 | Oc1ccc(C2CNCCc3c2cc(O)c(O)c3Cl)cc1 (centres undefined) | 0.145
16 | CCn1cc(C(=O)O)c(=O)c2cc3c(cc21)OCO3 | 0.16
17 | Cc1ccc(C(=O)Nc2ccc(S(=O)(=O)O)c3cc(S(=O)(=O)O)cc(S(=O)(=O)O)c23)cc1NC(=O)c1cccc(NC(=O)Nc2cccc(C(=O)Nc3cc(C(=O)Nc4ccc(S(=O)(=O)O)c5cc(S(=O)(=O)O)cc(S(=O)(=O)O)c45)ccc3C)c2)c1 | 0.03
18 | C[C@H]1O[C@@H](n2cc(F)c(=O)[nH]c2=O)[C@H](O)[C@@H]1O | -0.1
19 | CCN(CC)CCNC(=O)c1ccc(NC(C)=O)cc1 | 0.01
20 | CCCCNc1ccc(C(=O)OCCN(C)C)cc1 | 0.035

Test: hESC survival regulators, cell-based (AID 493140);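 note: cells exposed to compounds for four days before counting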
Conditions: human embryonic stem cell survival screen; active compounds read high

Row | SMILES | survival
21 | Nc1ccc(N=Nc2ccccc2)c(N)n1 | 4
22 | CC(C)NNC(=O)c1ccncc1 | 24.2
23 | CCN(CC)Cc1cc(Nc2ccnc3cc(Cl)ccc23)ccc1O | 6.17
24 | Cc1cc2cc3c(C)cc(=O)oc3c(C)c2o1 | 6
25 | CC/C(=C(/CC)c1ccc(O)cc1)c1ccc(O)cc1 | 3.75
26 | CN1CCC(=C2c3ccccc3Sc3ccccc32)CC1 | 12.3
27 | CCCCCCCCNC(C)C(O)c1ccc(SC(C)C)cc1 (centres undefined) | 0.25
28 | CCn1cc(C(=O)O)c(=O)c2cc3c(cc21)OCO3 | 33.2
29 | CCN(CC)C(C)CN1c2ccccc2Sc2ccccc21 (centres undefined) | 4.08
30 | CCCCC1C(=O)N(c2ccccc2)N(c2ccc(O)cc2)C1=O (centres undefined) | 4
31 | CCCCc1ccc2nc(NC(=O)OC)[nH]c2c1 | 1
32 | CCCCNc1ccc(C(=O)OCCN(C)C)cc1 | 12.4
33 | CCCCC(CC)CN=C(N)NC(N)=NCCCCCCN=C(N)NC(N)=NCC(CC)CCCC (centres undefined) | 0.25
34 | O=C1C(O)=C(O)C(=O)C(O)=C1O | 4.75

Source: PubChem BioAssay
